SARS PLP yeast – inhibitors of SARS-CoV papain-like protease in yeast. S. cerevisiae expressing SARS-CoV PLpro, growth rescue. Potency, µM (series often up to 32.9 µM), actives largely listed as activators. 0.19% of 330,000 active; calls by dose curve; further: nearly all actives have a fitted effect of over 55% in size
Pf growth 96h – P. falciparum growth inhibition at 96 hours | P. falciparum luciferase reporter growth, 96 h | Potency, µM (series often up to 28.7 µM), most hits filed as inhibitors | 6.9% of 320,000 active | AID 504834
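Readout is luminescence from an integrated firefly luciferase in P. falciparum. Red cells, 2% hematocrit and 0.05% parasitemia final, were cultured with compound through two parasite generations (96 hours) at 37 C, 5% CO2.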
Pf growth 48h – P. falciparum growth inhibition at 48 hours (one generation); 5.9% of 310,000 active; AID 504832; Potency, µM (doses to about 28.7 µM), usual class: inhibitors; P. falciparum luciferase growth in erythrocytes, 48 h
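Growth was read as firefly luciferase luminescence after a 48 h, 37 C, 5% CO2 exposure of compounds to reporter-bearing P. falciparum cultures (0.1% parasitemia, 2% hematocrit final) in Albumax-supplemented RPMI 1640.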
Cycloheximide cs – counter-screen for Shiga toxin inhibitors: cycloheximide protein synthesis inhibition; max response, %; cell reporter, cycloheximide protein synthesis inhibition counterscreen; 12% of 300,000 active; in the data active means max response mostly above about 13%, no sharp cut-off; inactive means mostly below about 14%; further: read at 38.3 µM for the half of the compounds with a filed dose
Shiga toxin inh – blocks Shiga toxin action in Vero cells; Vero cells, Shiga toxin protein synthesis inhibition reporter; inhibition, % at 38.7 µM; 9.2% of 290,000 active; AID 2315; in the data active means inhibition mostly above about 28%, no sharp cut-off; inactive means mostly below about 43%
AMA1 RON2 block – disrupts binding of P. falciparum AMA1 to RON2. AlphaScreen AMA1-biotinylated RON2 peptide binding. Potency, µM (doses to about 58.2 µM), usual class: inhibitors. 0.2% of 360,000 active. AID 720542; further: nearly all actives have a fitted effect of over 45% in size
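AMA1 (3D7) with his tag at 25 nM final met compounds first, then biotinylated RON2 peptide at 25 nM; detection used donor plus acceptor beads, 10 µg/mL apiece, read by AlphaScreen after 30 min at room temperature.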
Large screens that a line does not name were inactive. Shown are actives, neighbours in structure and some others; about 19% of the full set was active somewhere. Unless noted, the call rests on the fitted dose curve; in most records, active means well fitted curve in the direction sought with a large enough effect; inconclusive means small, poorly fitted or top-dose-only effect, or another doubt; inactive means no such curve, though single readings can be large; an effect the other way counts as inactive or inconclusive.

CN(C)CCC=C1c2ccccc2CCc2ccccc21	Pf growth 96h inconclusive, Pf growth 48h 14.7µM
Nc1ccc(-c2cnc[nH]2)cc1[N+](=O)[O-]	Cycloheximide cs 12.3, AMA1 RON2 block inconclusive
CCCc1cnc(N2CCN(C(=S)NC)CC2)nc1	Cycloheximide cs 44, Shiga toxin inh 66
COc1ccc(C(=O)N/N=C/c2cc3ccccc3[nH]c2=S)cc1	Pf growth 96h 13µM (no result: Pf growth 48h)
C(=N\Nc1nc2ccccc2[nH]1)/c1cccs1	Pf growth 96h 2.6µM, Pf growth 48h 2.9µM, Cycloheximide cs 69, Shiga toxin inh 124
COc1ccccc1NNC(=O)C(O)(c1ccccc1)c1ccccc1	none
CC(=O)c1c(C)[nH]c(C(=O)Nc2cc(C)cc(C)c2)c1C	Pf growth 96h 5.9µM (no result: Pf growth 48h)
O=C(CSc1nnc(-c2ccco2)n1Cc1ccccc1)NC(=O)NCc1ccccc1	Pf growth 96h 12µM, Pf growth 48h inconclusive
S=C(NCCSCc1ccc(Cl)cc1Cl)Nc1ccccc1	Pf growth 96h inconclusive, Pf growth 48h inconclusive
COc1cc(OC)cc(-c2cc(NC(C)=O)n[nH]2)c1	none
C/C(=N\NC(=O)COc1ccccc1F)c1cc2ccccc2o1	Cycloheximide cs 48, Shiga toxin inh 126
CC(=O)N1CC=CC1(CC(C)C)C(=O)NCCN1CCOCC1 (stereo not drawn)	Cycloheximide cs 34.1, Shiga toxin inh 54.8
COc1ccc2c(c1)c(C(=O)N/N=C/c1ccc(Br)cc1)c(C)n2C	Pf growth 96h inconclusive, Pf growth 48h inconclusive
Nc1ccccc1C(=O)OCc1ccc([N+](=O)[O-])cc1	Cycloheximide cs 33.2, Shiga toxin inh 76.5
COc1cc2c(cc1NC(=S)Nc1ccccc1C)oc1ccccc12	Cycloheximide cs 33.4, Shiga toxin inh 90.5 (no result: Pf growth 96h)
Cc1cc(C)cc(N2C(=O)CSC2c2ccccn2)c1 (stereo not drawn)	Pf growth 48h inconclusive
Cc1nn(C)c(C)c1CNC(=O)Nc1ccc(Cl)cc1	Cycloheximide cs 72.6, Shiga toxin inh 145.2
CCOc1ccc(S(=O)(=O)N2CCOCC2)cc1NC(=O)CSCc1ccc(C)cc1	Pf growth 96h inconclusive, Pf growth 48h 9.28µM (no result: Cycloheximide cs, Shiga toxin inh)
COCCC(=O)N1CCCC(C(=O)c2ccc(C(F)(F)F)cc2)C1 (stereo not drawn)	Pf growth 96h 13µM
CCN(CC)CCN(Cc1cc2ccc(C)cc2[nH]c1=O)C(=S)Nc1ccccc1C(=O)OC	Pf growth 48h 13µM
N#Cc1cc2c(nc1SCc1ccccc1)CCCCC2	Pf growth 96h inconclusive
CCOC(=O)c1c(NCc2ccccc2)n[nH]c1C	none
CCOC(=O)CNC(=O)CSc1nnc(-c2ccco2)n1Cc1ccco1	Pf growth 96h 8.3µM
Cc1ccnc(NC(=O)c2cccs2)c1	Cycloheximide cs 37.7
O=C(NCC1CC1)NC(=O)c1c(F)cccc1Cl	Cycloheximide cs 15
NC(=O)NC(=O)CSc1cccc(C(F)(F)F)c1	none
CC(C)(C)[C@H]1C=C(C(=O)O)O[C@@H](OCc2ccc(CO)cc2)C1	none (no result: SARS PLP yeast, Pf growth 96h, Pf growth 48h, Cycloheximide cs, Shiga toxin inh)
Cc1cc(C)c(C#N)c(SCC2COc3ccccc3O2)n1 (stereo not drawn)	Cycloheximide cs 21.0
CN(C)CCNc1ncnc2c1ncn2[C@H]1CN(Cc2ccc3c(c2)OCO3)C[C@@H](CO)O1	none (no result: SARS PLP yeast, Pf growth 96h, Pf growth 48h, Cycloheximide cs, Shiga toxin inh)
Nc1nc(OCC2CCCCC2)c2[nH]cnc2n1	Pf growth 96h inconclusive, Pf growth 48h inconclusive
Cc1ccc(S(=O)(=O)NNC(=O)C(O)(c2ccccc2)c2ccccc2)cc1	Pf growth 96h 2.1µM
CC1=N/C(=C/c2cccnc2)C(=O)O1	Cycloheximide cs 34
C[C@@H](NC(=O)c1[nH]cnc1C(=O)Nc1nccs1)c1ccccc1	Pf growth 96h inconclusive, Pf growth 48h inconclusive (no result: Cycloheximide cs, Shiga toxin inh)
CCc1nc2c(sc3nc(N4CCOCC4)c4c(c32)CC(C)(C)OC4)c(=O)o1	none (no result: AMA1 RON2 block)
CCN(CC)CCN(Cc1cc2cccc(C)c2[nH]c1=O)C(=S)Nc1ccccc1	Pf growth 48h 12µM, AMA1 RON2 block inconclusive
Cc1noc(C)c1-c1ccc2ncnc(NCc3cccc(-c4ccccc4)c3)c2c1	Pf growth 96h 3.7µM, Pf growth 48h inconclusive (no result: AMA1 RON2 block)
CCOc1ccc(N(C(=O)c2snc(C(N)=O)c2N)C(C(=O)NCC2CCCO2)c2ccc(C)o2)cc1 (stereo not drawn)	Pf growth 96h inconclusive, Pf growth 48h inconclusive, Cycloheximide cs 18.0, Shiga toxin inh 46.9
COc1ccc(N2CCN(C3CCCN(C(=O)CN4CCOC4=O)C3)CC2)cc1 (stereo not drawn)	none
Cc1ccccc1OCCC(=O)Nc1ccc2c(C)cc(=O)oc2c1	none
Cc1nc(S(=O)(=O)c2ccc(Cl)cc2)c(NCc2ccccc2)o1	none (no result: Pf growth 96h, Pf growth 48h)
Cc1ccc(NC2=C(NC(=O)c3ccccc3)C(=O)c3ccccc3C2=O)cc1Cl	Pf growth 96h inconclusive, Pf growth 48h 0.294µM, AMA1 RON2 block inconclusive
c1ccc(-n2cnnc2SCc2cn3cccnc3n2)cc1	Pf growth 96h inconclusive
CCOc1cccc(-c2c(C(=O)N/N=C(\C)c3ccccn3)nnn2-c2nonc2N)c1	Pf growth 96h 3.7µM, Pf growth 48h inconclusive
Nc1ccc(S(=O)(=O)C(F)(F)F)cc1N	Pf growth 48h inconclusive
Cc1ccc2nc(Cl)c(/C=N/Nc3nc(C)cc(C)n3)c(=O)n2c1	none
COc1ccc(C(=O)N[C@H](C(=O)N2CCN(c3ccccc3F)CC2)C(C)C)cc1	none
Cc1cc(NC(=O)c2cc(-c3ccc(C)c(C)c3)nc3ccccc23)no1	Pf growth 96h 0.738µM, Pf growth 48h 0.828µM, Shiga toxin inh 20.1
CC(C)N(C(=O)CSc1nc2ccccc2c(=O)[nH]1)C(C)C	none
CCC(=O)Nc1nnc(SCc2ccccc2F)s1	Shiga toxin inh 79
COc1cc2cc(CN(CCc3cccc(C)c3)C(=S)NCCCN3CCOCC3)c(=O)[nH]c2cc1OC	Pf growth 48h inconclusive
COc1ccc(N2CCN(C(=O)CSc3nnc(NC(=O)C4CC4)s3)CC2)cc1	none
CCCCC/C=C/C=C1/C(=O)C=C[C@@H]1C/C=C\CCCC(=O)O	none (no result: SARS PLP yeast, Pf growth 96h, Pf growth 48h, AMA1 RON2 block)
CCOc1ccc(N2CC(C(=O)N3CCCc4ccccc43)CC2=O)cc1 (stereo not drawn)	Cycloheximide cs 31.5, Shiga toxin inh 64.0
CC1(C)CC(=O)C(N=Nc2cccc(F)c2C#N)=C(O)C1	none
O=C1C(c2ccccc2)SC(=Nc2ccccc2)N1S(=O)(=O)c1ccccc1 (stereo not drawn)	Cycloheximide cs 30.0 (no result: Pf growth 96h)
COc1ccc(N(C)S(=O)(=O)c2cccc(C(=O)Nc3nc4ccccc4[nH]3)c2)cc1	Pf growth 96h inconclusive, Pf growth 48h inconclusive
Cc1ccccc1-c1csc(N)n1	none (no result: SARS PLP yeast, Pf growth 96h, Pf growth 48h, Cycloheximide cs, Shiga toxin inh)
COc1ccc2oc3cc(C)[n+]([O-])c(-c4ccc(Cl)cc4)c3c2c1	Pf growth 96h inconclusive
CCCc1c(-c2cccc(Cl)c2)ncn1CCc1ccccc1OC	none (no result: SARS PLP yeast, Pf growth 96h, Pf growth 48h, Cycloheximide cs, Shiga toxin inh)
CCOP(=O)(OCC)c1nc(Cc2ccccc2)oc1NCc1ccccc1	Pf growth 96h 10µM, Pf growth 48h 9.3µM
CCCCCCCC(=O)Nc1cc(C(=O)NCCC)ccc1N1CCC2(CC1)CC(c1ccccc1)=NO2	Pf growth 96h 7.4µM, Pf growth 48h inconclusive
COC(=O)COc1ccc(Cl)cc1C1Nc2ccccc2C(=O)N1c1ccc(OC)cc1 (stereo not drawn)	none

Screening data deposited in PubChem by National Center for Advancing Translational Sciences (NCATS).
